# Only some compounds are listed: those with a hit (about 2.2% of all), similar ones and a draw of the others.
# EWS-Fli inh: inhibitors of EWS/Fli oncoprotein transcriptional activity; inhibition, % at 12.6 µM; A673 NR0B1-luciferase reporter, viability-normalised; hit rate 0.67% among 350,000;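 active = mean inhibition of at least 50% after viability correction, with every replicate also passing that limit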;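 note: firefly luciferase signal divided by Alamar Blue viability fluorescence both relative to DMSO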
# LGR2 antag: inhibitors of bursicon-induced Drosophila LGR2 receptor cAMP signaling; HEK293 LGR2, CRE-luciferase, bursicon-stimulated, 4 h; inhibition, % at 9.99 µM; hit rate 0.35% among 380,000; AID 720647;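 active = drop in luminescence signal, shown as inhibition above about 50% in the replicate tests, limit read from the data, passing the limit was not always enough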;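 note: agonist challenge used bursicon conditioned medium at about half maximal strength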
# TRPM1 prom inh: MITF TRPM1 promoter inhibition in SK-MEL-5 cells; hit rate 0.83% among 330,000; SK-MEL-5 TRPM1 promoter luciferase, 24 h; inhibition, % at 12.5 µM; AID 488899;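 active = mean inhibition across replicates of 60% or more, whatever share of single replicates reaches that level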
# PAX8 reporter: lowers PAX8-driven luciferase in RMG-I cells. RMG-I TPO-luciferase reporter, SteadyGlo, 24 h. inhibition, % at 12.6 µM. hit rate 1.2% among 360,000;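 active = mean replicate inhibition at least 60% with every replicate also reaching 60%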;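 note: luciferase light reporting Pax8 driven TPO promoter activity; plate controls were median of neutral control wells for no effect and mitoxantrone controls for full effect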
# LMP1 NFkB inh: Epstein-Barr LMP1 NF-kappaB reporter inhibition; AID 504558; hit rate 0.69% among 350,000; inhibition, % at 12.5 µM; LMP1-induced NF-kappaB luciferase reporter cells, luminescence; in the data active = inhibition above about 41%;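 note: 0% = neutral control wells and 100% = reference inhibitor control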
# Shn3 inh set2: inhibitors of Schnurri-3 3'UTR reporter in osteoblasts; inhibition, % at 12.5 µM; Clone20 osteoblast Shn3 3'UTR firefly luciferase, 24 h; AID 588674; hit rate 0.52% among 360,000;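 active = mean inhibition of at least 75% with every replicate also reaching 75%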;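 note: 0% = median of neutral control wells and 100% = pilot-screen positive control compound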
# The depositor's hits bear a star; ? = inconclusive; . = no result shown.
SMILES,EWS-Fli inh,LGR2 antag,TRPM1 prom inh,PAX8 reporter,LMP1 NFkB inh,Shn3 inh set2
Cc1csc(NC(=O)c2ccc3ccccc3n2)n1,-30,-112,-30,-47,-28,-50
CCOc1ccc(NC(=O)c2cc(OC)nc3ccccc23)cc1,42,-17,11,33,8,34
Cc1ccc(CNc2nc3cc(-c4ccccc4C)sc3c(=O)n2C)c(C)c1,10,2,.,27,.,-4
COc1cccc(OC)c1C(=O)NCCSC1CCCCC1,5,11,-11,15,59*,14
COc1cccc(CNC(=O)C[C@@H]2C=C[C@@H](NC(=O)C3CCC3)[C@H](CO)O2)c1,-1,9,.,0,.,.
CCCN(CC(=O)Nc1ccccc1C)C(=O)COc1c(C)cccc1C,-5,-21,3,-5,7,-20
C=CCn1c(=N)n(CC(=O)c2cccc([N+](=O)[O-])c2)c2ccccc21,-20,-29,7,-18,-10,-32
Cc1ccc(Nc2nnc(SCC(=O)c3ccc(Br)s3)s2)c(C)c1,-1,.,11,10,5,12
CCOC(=O)N1CCC(Nc2c(N3CCN(c4cc(Cl)ccc4C)CC3)c(=O)c2=O)CC1,15,3,.,11,7,3
Cc1ccc(NC(=O)CSc2nc3ccccc3c(=O)n2CCCN2CCCCC2)cc1C,.,.,70*,-43,34,16
COc1ccccc1NC(=O)c1cnc(SCC(=O)NCC2CCCO2)n(C)c1=O (configuration not stated),11,4,68*,3,-15,-7
COc1cc(CN2CCCC(N3CCN(c4ccccc4C)CC3)C2)cc(Cl)c1O (configuration not stated),4,6,1,-1,78*,22
O=C(COC(=O)/C=C/c1ccc2c(c1)OCO2)Nc1ccccc1,-20,-64,-21,-11,0,-48
N#CCc1ccc(NC(=O)/C=C/c2ccc([N+](=O)[O-])o2)cc1,.,.,100*,.,30,64
COc1cccc(S(=O)(=O)N(C)C[C@@H]2OCc3ccccc3-c3c(n(C)c4ccccc34)C(=O)N([C@H](C)CO)C[C@@H]2C)c1,8,6,.,75*,.,.
Cc1cnc(NC(=O)c2sc3ccccc3c2Cl)s1,72*,?,18,6,17,18
CC(=NNC(=S)Nc1ccc(C)cc1)c1ccccn1,-18,-32,7,37,62*,72
COc1cc(/C=C/C(=O)c2cccc([N+](=O)[O-])c2)cc(OC)c1OC,23,.,6,-5,16,46
Cc1ccc2nc(-c3ccco3)c(Cc3ccccc3)n2c1,-69,-21,.,66*,.,-40
C[C@@]12C(=O)OC(=O)[C@]1(C)C1CCC2O1,0,18,80*,112*,36,94*
CCCC#Cc1ccc([C@@H]2[C@H]3CN(S(=O)(=O)c4ccccc4F)CCCCN3[C@H]2CO)cc1,18,20,.,95*,.,.
COc1ccc(NC(=O)N(C)C[C@H]2Oc3c(NS(=O)(=O)c4ccccc4)cccc3C(=O)N([C@@H](C)CO)C[C@@H]2C)cc1,-1,4,.,-8,.,.
C[C@H](CO)N1C[C@H](C)[C@H](CN(C)Cc2ccc(-c3ccccc3)cc2)Oc2ccc(NC(=O)Cc3ccccc3)cc2CC1=O,31,27,.,66*,.,.
C=CCNC(=O)[C@@H]1[C@H]2C(=O)O[C@H](c3ccccc3)[C@H](c3ccccc3)N2[C@H](c2ccc(OCCO)cc2)[C@@]12C(=O)Nc1ccc(C#CCNC(N)=O)cc12,-20,.,.,.,.,.
CCN(CC)CCCCNc1ncc2cc(-c3cc(OC)cc(OC)c3)c(NC(=O)NC(C)(C)C)nc2n1,36,16,73*,44,30,40
O=C(Nc1ccc2c(c1)[C@@H]1C[C@H](CC(=O)N3CCc4ccccc4C3)O[C@H](CO)[C@@H]1O2)Nc1ccccc1F,-2,20,.,25,.,.
O=C(C[C@H]1CC[C@H](NC(=O)Nc2ccccc2F)[C@H](CO)O1)NCc1ccc(F)cc1,-1,-2,.,.,.,.
S=C(NN=Cc1ccccn1)N(Cc1ccccn1)Cc1ccccn1,0,-39,74*,20,8,81

# Compound activity deposited in PubChem BioAssay by Broad Institute.
